# In all, about 69,000 compounds went through this assay and about 8,600 (12%) showed an effect of 50% or more. Many of the other results were omitted from the sample, so strong results are more common in it than they were.
# System: Plasmodium berghei
# Experiment: Screen against P. berghei liver stage (PbLuc), transformed with Luciferase, at 10uM
# Type: functional, HepG2
# Conditions: tested at 10 uM
row,Compound,INHIBITION [%]
1,CCN1CCN(C)C2(CCN(C(=O)CC(F)(F)F)CC2)C1=O,71.3
2,CCc1nnc2n1CCN(C(=O)c1cn(-c3ccccc3)nn1)C2,-1.15
3,O=C(NC1CC1)[C@@H]1CCO[C@@H]2CCN(CC3CCC3)C[C@H]21,61.1
4,CCN(CC)CC1CN(Cc2ccc(C)s2)Cc2nccn2C1 (stereo unspecified),-30.6
5,CNC(=O)c1ccc2c(c1O)OC(C)(C)C2,30
6,Cc1cccc(C(=O)N2C[C@@H]3COC[C@@H](CC(=O)N4CCCC4)[C@@H]3C2)n1,-69.3
7,O=C(Nc1c(N2CCCC2)cccc1N1CCCC1)c1cnsn1,42.4
8,Cc1ncc(CNC(=O)NC2CCN(C3CCCC3)CC2)s1,-53.6
9,Cc1csc(CN2CCC[C@]3(C[C@H](Oc4ccccn4)CO3)C2)n1,35.1
10,CC(C)N(C)Cc1cn2c(n1)CN(C(=O)Cc1ccsc1)CC2,-9.86
11,N#Cc1ccc(CS(=O)(=O)NC(=O)c2ccc(C#N)cc2)cc1,-6.52
12,CC(NS(C)(=O)=O)C(=O)N1CCCN(Cc2cscn2)CC1 (stereo unspecified),48.9
13,O=C(c1ccnnc1)N1CCC2(CC1)CC(N1CCOCC1)C2,27.4
14,Cc1cnccc1-c1cc(NCCO)nc2[nH]ccc12,58
15,Cc1cnn(CCNCC(=O)N2CCN(c3ccccn3)CC2)c1,-0.613
16,CCC(CC)C(=O)NCCc1ccn(-c2ccccc2)n1,15.6
17,COC1CCN(c2ccc(F)cc2CN(C)CC(N)=O)CC1,-3.83
18,Cc1nc(CN2CCN(C)C(=O)C23CCN(C(C)C)CC3)cs1,32.5
19,c1ccc(CCN2CCN(c3ccc4nncn4n3)CC2)cc1,60.9
20,Cc1cc(CN(C)C(C(=O)O)c2cccc(C(F)(F)F)c2)on1 (stereo unspecified),-21.2
21,Cc1nnc(C(NS(=O)(=O)c2cc(C#N)ccc2C)C(C)C)[nH]1 (stereo unspecified),49.1
22,O=C1[C@H]2CN(CC3CCOCC3)C[C@H]2CN1c1ccsc1,5.63

row,Compound,INHIBITION [%]
1,CS(=O)(=O)NCc1ncn2c1CN(Cc1cccs1)CCC2,-17.9
2,CCN1CCN(C(=O)c2ccc(=O)n(C)c2)c2ccccc21,44.1
3,CC(=O)NC[C@H]1COCc2nc3c(C)cccc3n21,46.4
4,COC(=O)CCC(=O)N1CCc2nc(C(=O)N3CCCCC3)sc2CC1,57.1
5,Cc1nccn1CCN(C)c1nc(-c2cccnc2)nc2c1CCNC2,-1.25
6,CCCc1nc(N(C)Cc2cnc(NC)nc2)c2cnn(C)c2n1,58.7
7,Fc1cccc(-c2nnn3c2COC(CNCc2nccs2)C3)c1 (stereo unspecified),50.3
8,CCN1CC[C@@]2(C(=O)N3CCCC3)CCN(S(C)(=O)=O)CC[C@@H]12,-45.5
9,CS(=O)(=O)N[C@@H]1CCO[C@]2(CCN(C(=O)C3=CCCC3)C2)C1,21
10,O=C(c1c[nH]c(=O)[nH]1)N1CCCC2(CCC(=O)N(C3CCCC3)C2)C1 (stereo unspecified),37.7
11,CNC(=O)CN(C)C(=O)c1cc(Cl)c(Cl)n1C,37.1
12,COc1c(CNC2(c3noc(C)n3)CCC2)c(C)nn1C,-81.2
13,CN1CCCN(C[C@@H]2CN(C(=O)CC3CCC3)C[C@@H]2CO)CC1,-6.91
14,COCCC(=O)NCC1COc2cc(OC)ccc2C1 (stereo unspecified),72.7
15,Cn1cnc2c1C(COCC1CCOCC1)CN(C(=O)c1ccoc1)C2 (stereo unspecified),40.4
16,O=C(O)c1ccc(N2CCC(Oc3cccc(F)c3)CC2)nc1,32.2
17,O=C(O)[C@H]1C[C@@H](C(=O)NCc2ccncc2)CN(Cc2ccccc2)C1,17.2
18,CCN(CC)C(=O)CCc1nc(-c2cnn3c(C)cc(C)nc23)no1,57.7
19,O=C(NCc1ccncc1)C1=NOC2(CCCNC2)C1 (stereo unspecified),-6.21
20,CC(=O)NCCNC(=O)Nc1cccc(Cl)c1SC(F)F,46.4
21,C1CC(c2nnc(CN3CCCC3c3noc(C4CC4)n3)o2)C1 (stereo unspecified),-7.13
22,Cc1nc(CN2CCCC2c2ccsc2)nc2ccccc12 (stereo unspecified),53.8

row,Compound,INHIBITION [%]
1,Cc1nc(C)n(CC2CN(Cc3ccc4c(c3)OCCO4)CCO2)n1 (stereo unspecified),1.78
2,CN(C)S(=O)(=O)N1CCCC(c2cccc(Cc3ccccc3F)n2)C1 (stereo unspecified),15.9
3,COc1cc(F)ccc1NC(=O)NC(C)C(=O)NC(C)(C)C (stereo unspecified),50.1
4,COc1ccc2c(c1)OCC(C(=O)NCc1ncc3c(n1)CCC3)C2 (stereo unspecified),-9.39
5,CN1CCC(CN2CCC3(CCCN(Cc4ccoc4)C3)C2=O)CC1 (stereo unspecified),1.34
6,COCCc1ncc(CN2C[C@@H](C(=O)O)[C@H](C(C)C)C2)cn1,50.2
7,Cc1nc(CO[C@@H]2CN(Cc3ccsc3)[C@@H]3COC[C@@H]32)cs1,14.1
8,C1CC(N2Cc3nnn(CC4CC4)c3C(COCC3CC3)C2)C1 (stereo unspecified),67.3
9,CCC(CC)C(O)CNC(=O)Nc1cc(C)nn1C (stereo unspecified),11.6
10,CCN(CC1CN(Cc2ccccn2)CCO1)c1cccnn1 (stereo unspecified),-32.2
11,CC(=O)Nc1nc(C(=O)N2CCCC(n3ccnc3C)C2)cs1 (stereo unspecified),0.411
12,CCc1sc(-c2nnc(CNCCn3cc(C)cn3)o2)cc1C,30.8
13,CCNc1nc(C)c(C(=O)N(C)Cc2nc(CC)no2)s1,20.9
14,C[C@@H]1CN(C(=O)CCCN2CCCC2)CC[C@@]1(O)C1CCOCC1,10.6
15,CC(C)COC(=O)N1CCN(C(=O)c2ccc3nccn3c2)CC1,50.1
16,CC1=C(C(N)=O)C(c2cn(C)nc2C)N2C(=O)CSC2=N1 (stereo unspecified),-20.5
17,Cn1nc(C(=O)N2CCOCC2)cc1C(=O)Nc1ccc(Cl)cc1Cl,-8.66
18,Cn1cc(CN(C/C=C/c2ccccc2)C2CC2)cn1,-59.5
19,Cc1ccc(CN2C[C@H]3CN(Cc4ccccc4Cl)CCN3C2=O)cc1,-45.5
20,O=S(=O)(c1ccc(Cl)cc1)N1CCc2nc(C3CCNCC3)ncc2C1,9.93
21,O=c1[nH]c(COc2ccccc2Cl)nc2c1CCNC2,2.15
22,O=C(CCC1CCCCC1)NCc1nnc2ccccn12,-18.7

# Reference: ChEMBL document CHEMBL4513216, “Probing the Open Global Health Chemical Diversity Library for Multistage-Active Starting Points for Next-Generation Antimalarials” (ACS Infect Dis, 2020)
